Out of some 69,000 compounds screened, about 8,600 (12%) showed an effect of 50% or more. For the sample, strong results were picked, then their nearest neighbours and some compounds at random.
system: Plasmodium berghei; assay: Screen against P. berghei liver stage (PbLuc), transformed with Luciferase, at 10uM; format: functional, HepG2; settings: tested at 10 uM

SMILES | INHIBITION
COc1ccc(NC(=O)C2OC(c3cccs3)=NN2C(C)=O)cc1OC (stereo not given) | 14.5%
Cc1cccc(CN2CCc3ncnc(C4CC4)c3CC2)n1 | -27.4%
Cc1nn(C)c(C)c1-c1cnc(CC2CCNCC2)cn1 | 21.1%
Cc1nc[nH]c1CN1C[C@H]2CC[C@@H](C1)N(C(=O)CCc1cnn(C)c1)C2 | 40.1%
CC(C)n1ccnc1C1CCCN(c2cc(C(=O)NC3CC3)ccn2)C1 (stereo not given) | 31.2%
COCCc1ncc(CNC2(c3ccc(Cl)cc3)CC2)cn1 | -57.4%
O=C(NCCc1cccs1)[C@H]1CO[C@H]2CCN(C3CCC3)C[C@H]2C1 | 62%
COCc1cccc(S(=O)(=O)NCc2cnn(C)c2C)c1 | -25.8%
Cc1cc(C(=O)N2C[C@@H]3CC[C@H]2CN(Cc2ccccn2)C3)nc(N)n1 | 4.59%
Cc1noc(C)c1C(=O)N1C[C@@H]2CC[C@H]1CN(c1cnccn1)C2 | -39.2%
CCOc1ccnc(N2CCN(C(=O)c3ccoc3)CC2)n1 | 23.7%
CC(C)c1nc(C2CCCN2CCCc2nc3ccccc3o2)no1 (stereo not given) | 26.3%
Cc1nnsc1CN1C[C@@H]2CC[C@H]1CN(Cc1ccccn1)C2 | -15.3%
Cc1cnc(N2CCn3cc(CNC(=O)CC4CC4)nc3C2)nc1 | 25.6%
COc1ccc(C2=Nn3c(CN)nnc3-c3ccccc3C2)cc1 | 64%
c1ccc(CCN2CCCC2c2cncc(Nc3nncs3)n2)cc1 (stereo not given) | 11.8%
Cc1cccc(=O)n1CCCNc1nc(N(C)C)nc2c1CCNC2 | 10.9%
CCCC(=O)NCCc1nc2cc(-c3ccc(OC)cc3)ncn2n1 | -3%
Cc1cc(C(=O)NCCC(=O)N2CCCc3ccccc32)no1 | 1.51%
CNC(=O)Nc1cc(-c2ccc(Br)cc2)nn1CCO | -4.74%
Cc1cccc(-c2noc(CN3CCc4c(ncn4C4CC4)C3)n2)c1 | 18.3%
CC(=O)NCc1nnc2n1CCN(Cc1cccs1)C2 | 76.2%
O=C1COC2(CCN(c3ncccn3)CC2)CN1c1ccsc1 | 26.5%
CNc1nc(CNC(=O)Nc2ccc(OC(C)C)cc2F)cs1 | 72.3%
COCCC(=O)N1CC2(CCN(Cc3cccc(Cl)c3)CC2)C1 | 15.9%
CN(C)Cc1cnc(C2CCN(C(=O)c3cccc(F)c3)C2)[nH]1 (stereo not given) | 41.7%
COCC(=O)N1CC[C@@H](OCC2CC2)[C@@H]1Cc1cccnc1 | -31.4%
CCOc1ccc(C(=O)CCC(=O)N(C)Cc2noc(C)n2)cc1C | 11.9%
COCCCN1C(=O)CC[C@H]2CN(Cc3ccc4occc4c3)CC[C@H]21 | 16.1%
CCc1nnc2n1CCN(C(=O)c1ccc(-c3ccco3)nc1C)C2 | 61.3%

From ChEMBL document CHEMBL4513216, “Probing the Open Global Health Chemical Diversity Library for Multistage-Active Starting Points for Next-Generation Antimalarials” (ACS Infect Dis, 2020)
